In PubChem BioAssay (NCATS):
Values joined by “and” are separate entries in the source; they are usually repeats but may differ in a detail not shown here. Equal entries are not always repeated. Records with an inconclusive call do not appear. Where a call stands in place of a potency, no number is given. More than one record can exist for a structure, and the calls need not agree. Active and inactive are the calls of the source. Calls follow the shape of the dose curve; as a rule, active = well fitted inhibition curve with a large enough effect; inconclusive = small, poorly fitted or top-dose-only effect; inactive = flat fitted curve, though single readings scatter.

assay: P-glycoprotein substrates identified in KB-8-5-11 adenocarcinoma cell line, qHTS therapeutic library screen (AID 1346987); settings: KB-8-5-11 (P-gp overexpressing) viability, CellTiter-Glo, 72 h; series mostly up to 44.5 µM; also: nearly all actives have a fitted effect of over 65% in size
Description: The ATP-binding cassette transporters P-glycoprotein (P-gp) is known to limit brain penetration of many chemotherapy drugs. […] As such, we developed a high-throughput screen (HTS) to identify substrates of P-gp from a series of chemical libraries including the National Center for Advancing Translational Sciences Pharmaceutical Collection NPC, 2,816 compounds), testing a total of 10,804 compounds, most of which have known mechanisms of action. We used the CellTiter-Glo viability assay to test library compounds against the parental KB-3-1 human cervical adenocarcinoma cell line and the colchicine-selected sub-line KB-8-5-11 that over-expresses P-gp. KB-8-5-11 cells were also tested in the presence of a P-gp inhibitor (tariquidar) to assess reversability of transporter-mediated resistance. Of the tested compounds, a total of 90 P-gp substrates were identified including 55 newly identified P-gp substrates. Substrates were confirmed using an orthogonal killing assay against HEK-293 cells transfected with P-gp. As exemplars, we confirmed that […] (cyclin-dependent kinase inhibitor); AT9283, (Janus kinase 2/3 inhibitor); ispinesib (kinesin spindle protein inhibitor); gedatolisib (PKI-587, phosphoinositide 3-kinase/mammalian target of rampamycin inhibitor); GSK-690693 (AKT inhibitor); and KW-2478 (heat shock protein 90 inhibitor) were substrates , and direct ATPase stimulation was assessed. ABCG2 was also found to confer high levels of resistance to AT9283, GSK-690693 and gedatolisib, while ispinesib, AT7519 and KW-2478 were weaker substrates.
The HeLa derivative cell line, KB-3-1, and its colchicine-selected, P-gp-overexpressing subline, KB-8-5-11 were maintained in DMEM with 10% FCS and Pen/Strep with glutamine at 37 degree C in 5% CO2. For KB-8-5-11 cells, colchicine was added to the medium at a concentration of 100 ng/mL. HEK-293 cells transfected with empty vector (pcDNA) or vector containing human ABCB1 (MDR-19) or ABCG2 (R-5) have been described previously (Robey, Lin, Qiu, Chan & Bates, 2011) and were maintained in EMEM supplemented with 10% FCS, Pen/Strep and glutamine with 2 mg/ml G418 to select for the expression of the transporter. Cultures were confirmed to be free of mycoplasma infection using the MycoAlert Mycoplasma Detection Kit (Lonza, Walkersville, MD). For the screen, assay medium was identical to culture medium except for KB-8-5-11 where colchicine was excluded from the medium.
All cell lines were plated into 1536-well plates at 500 cells/well in 5 uL media. Compounds were then pinned in dose-response using a 1536-head pin tool (Kalypsis, San Diego, CA) and plates were incubated at 37 degree C in 5% CO2 for an additional 72 h. CellTiter-Glo reagent (Promega) was dispensed into the wells, incubated for 5 min and luminescence was read on a ViewLux instrument (Perkin-Elmer). Cytotoxic compounds were defined as those that yielded a curve class of -1.1, -1.2, -2.1, -2.2, -2.3, or -2.4, a maximum response of >50% and an AC50 of < 10 uM. Cherry-picked hits from screening analysis were tested with both the KB pair of cell lines, and the pcDNA (empty vector control) and MDR-19 (P-gp overexpressing) pair were tested, in the absence and presence of tariquidar.
Potency is read from the fitted curve at half-maximal effect.

Row | Compound | Potency
1 | CO[C@@H]1[C@@H](OC(N)=O)[C@@H](O)[C@H](Oc2ccc3c(O)c(NC(=O)c4ccc(O)c(CC=C(C)C)c4)c(=O)oc3c2C)OC1(C)C | inactive
2 | CCOC(=O)c1ccc(C#Cc2ccc3c(c2)C(C)(C)CCS3)nc1 | inactive
3 | Cc1nnc(C(=O)NC(C)(C)c2nc(C(=O)NCc3ccc(F)cc3)c(O)c(=O)n2C)o1 | inactive
4 | CC[C@H](NC(C)C)[C@H](O)c1ccc(O)c2[nH]c(=O)ccc12 | inactive
5 | CN1CCN(c2c(F)cc3c(=O)c(C(=O)O)cn(CCF)c3c2F)CC1 | inactive
6 | NC(=O)N1c2ccccc2CC(=O)c2ccccc21 | inactive
7 | CCC(=O)O[C@]1(C(=O)CCl)[C@@H](C)C[C@H]2[C@@H]3CCC4=CC(=O)C=C[C@]4(C)[C@@]3(F)[C@@H](O)C[C@@]21C | inactive
8 | NC(N)=NC(N)=NCCc1ccccc1 | inactive
9 | CCOCC(O)COc1ccc(NC(=O)CC[S+](C)C)cc1 (stereo not given) | inactive
10 | Nc1nc(=S)c2[nH]cnc2[nH]1 | 5.8 µM (active) and 1.18 µM (active)
11 | CNC1CCCN(c2c(F)cc3c(=O)c(C(=O)O)cn(C4CC4)c3c2OC)C1 (stereo not given) | inactive
12 | Cc1noc(NS(=O)(=O)c2ccc(N)cc2)c1C | inactive
13 | Cc1ncc([N+](=O)[O-])n1CCO | inactive
14 | CNS(=O)(=O)CCc1ccc2[nH]cc(C3CCN(C)CC3)c2c1 | inactive
15 | CCCCCCNC(=O)n1cc(F)c(=O)[nH]c1=O | 6.51 µM (active)
16 | CN1CCCC(n2nc(Cc3ccc(Cl)cc3)c3ccccc3c2=O)CC1 (stereo not given) | inactive
17 | Clc1ccccc1CN1CCc2sccc2C1 | inactive
18 | CC(C)(C)NC(=O)[C@H]1CC[C@H]2[C@@H]3CC[C@H]4NC(=O)C=C[C@]4(C)[C@H]3CC[C@]12C | inactive
19 | CC(C(=O)O)c1ccc2c(c1)CC(=O)c1ccccc1S2 (stereo not given) | inactive
20 | CC(N)C12CC3CC(CC(C3)C1)C2 (stereo not given) | inactive

Row | Compound | Potency
21 | CC(=O)CC(c1ccccc1)c1c(O)c2ccccc2oc1=O (stereo not given) | inactive
22 | COc1c(N2CCNC(C)C2)c(F)cc2c(=O)c(C(=O)O)cn(C3CC3)c12 (stereo not given) | inactive
23 | COc1cc(NCc2ccc3nc(N)nc(N)c3c2C)cc(OC)c1OC | inactive and 5.8 µM (active)
24 | CC(=O)Oc1ccccc1C(=O)Nc1ncc([N+](=O)[O-])s1 | inactive and 13 µM (active)
25 | CC(C)(Sc1cc(C(C)(C)C)c(O)c(C(C)(C)C)c1)Sc1cc(C(C)(C)C)c(O)c(C(C)(C)C)c1 | inactive
26 | CCN(C)C(=O)Oc1cccc([C@H](C)N(C)C)c1 | inactive
27 | O=C(N[C@H](CO)[C@H](O)c1ccc([N+](=O)[O-])cc1)C(Cl)Cl | inactive
28 | CCCc1cc(C(N)=S)ccn1 | inactive
29 | CCN(CC)CCn1c(=O)c(Cc2ccc(OC)cc2)nc2ccccc21 | inactive
30 | Cc1cc(NS(=O)(=O)c2ccc(N)cc2)no1 | inactive
31 | Cn1nnc2c(C(N)=O)ncn2c1=O | inactive
32 | NC(=O)c1ccc2[nH]ccc2c1 | inactive
33 | O[C@@H](CNC[C@H](O)[C@H]1CCc2cc(F)ccc2O1)[C@@H]1CCc2cc(F)ccc2O1 | 20.9 µM (active)
34 | NC1(c2ccc(-c3nc4ccn5c(=O)[nH]nc5c4cc3-c3ccccc3)cc2)CCC1 | 11.6 µM (active)
35 | CC(C)C[C@H](NC(=O)[C@H](CCc1ccccc1)NC(=O)CN1CCOCC1)C(=O)N[C@@H](Cc1ccccc1)C(=O)N[C@@H](CC(C)C)C(=O)[C@@]1(C)CO1 | 9.2 µM (active)
36 | COc1cnc(NS(=O)(=O)c2ccc(N)cc2)nc1 | inactive
37 | Cc1oc(=O)oc1CN1CCN(c2cc3c(cc2F)c(=O)c(C(=O)O)c2n3C(C)S2)CC1 (stereo not given) | inactive
38 | O=NN(CCCl)C(=O)NC1CCCCC1 | inactive
39 | O=c1oc2c(O)c(O)cc3c(=O)oc4c(O)c(O)cc1c4c23 | inactive
40 | CC1=NN(c2ccccc2)C(=O)C1 | inactive
